Assay outcomes from PubChem BioAssay.
PNC inhibitor: blocks assembly of the perinucleolar compartment | PC3M PTB-GFP, PNC prevalence imaging, 16 h; hits give low values | activity change (PNC), negative = inhibition, % at 10 µM | 140,000 compounds, 3.1% hits | AID 2417;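 active means readout at or below -70, meaning at least 70% loss of cells showing the perinucleolar compartment, a nuclear body marking cancer cells; inconclusive means readout between -30 and a set limit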
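PC3M cells stably expressing PTB-GFP, 750–1000 cells/well, treated 16 h at 37 °C with compound (23 nl of library stock), in duplicate. After paraformaldehyde fixation and Hoechst stain, imaged at 20x; PNC prevalence scored by image analysis.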
ALOX15B inhib: 15-hLO-2 (ALOX15B) enzyme inhibition; O15296; purified 15hLO-2, xylenol orange hydroperoxide absorbance; Potency, µM (titrated, usually from 57.1 µM), hits mostly inhibitors; 110,000 compounds, 0.56% hits; AID 881; further: nearly all actives have a fitted effect of over 60% in size
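Screening format was qHTS against 50 nM purified 15hLO-2 in Hepes pH 7.5 with detergent. Activity follows hydroperoxide formation from 45 uM arachidonic acid, measured as 573:405 nm absorbance ratio of the ferric-xylenol orange complex.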
ALOX12 inhib: blocks human 12-lipoxygenase activity. 150,000 compounds, 0.12% hits. Potency, µM (titrated, usually from 57.1 µM), usual class: inhibitors. P18054. purified 12-hLO, xylenol orange hydroperoxide absorbance; further: nearly all actives have a fitted effect of over 55% in size
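Purified human 12hLO (150 nM final) was preincubated with compounds for 15 min at room temperature in 25 mM Hepes pH 7.0, 0.01% Triton X-100, then reacted with 40 uM arachidonic acid for 30 min. Hydroperoxide was detected with ferrous iron/xylenol orange.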
IMPase cell inh: IMPase inhibition in cells. P97697. CHO-M1 cells, IP1 accumulation, HTRF TR-FRET ratio. inhibition (IP1 accumulation), % at 46.1 µM. 120,000 tested, under 10 active; active means well fitted curve in the direction sought with a large enough effect in the signal ratio, not every such curve was filed as active; inconclusive means small, poorly fitted or top-dose-only effect, or a change in a side signal; inactive means no such curve, though single readings can be large or run the other way; the % refers to the signal ratio;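 further: cells stimulated with carbachol in lithium chloride buffer; higher means more IMPase inhibition seen as more IP1 and lower FRET ratio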
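In this qHTS, compounds (final up to 46 uM) act on CHO-M1 cells that are then activated through the M1 receptor with carbachol, in pH 7.4 buffer containing 50 mM LiCl, for 30 min. IP1 accumulation is quantified by the IP-One immunoassay.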
Hits are given with their value; . = inactive; ? = inconclusive; / = no result given; [ ] = remark or other dose. Rows were chosen to be rich in hits. Some 3% of all compounds tested hit in one or more screens of this group. Unless noted, the call rests on the fitted dose curve; in most records, active means well fitted curve in the direction sought with a large enough effect; inconclusive means small, poorly fitted or top-dose-only effect, or another doubt; inactive means no such curve, though single readings can be large; an effect the other way counts as inactive or inconclusive.

SMILES	PNC inhibitor	ALOX15B inhib	ALOX12 inhib	IMPase cell inh
Cn1cc2c(=O)n(/N=C/c3ccccc3)cnc2n1	-82	/	.	/
CC1=C(C(=O)OC(C)(C)C)C(c2cccs2)NC(=O)N1 (configuration not stated)	-95.0	/	.	/
COc1ccccc1N1CSC2=C(C#N)C(c3ccc(SC)cc3)CC(=O)N2C1 (configuration not stated)	.	20µM	?	.
Cc1ccc(C)c(SCC(=O)OCC(=O)c2ccco2)c1	.	.	.	.
Cc1ccc(S(=O)(=O)N(C)Cc2cc3ccccc3[nH]c2=O)cc1	-99	.	.	.
O=C(CSc1ncccn1)NCc1ccccc1	?	.[11.4 µM]	.	.[1.84 µM]
Cc1nn(C)c(C)c1CNC(=O)/C=C/c1ccccc1F	-113	/	.	/
CC(C)N=C(Nc1ccccc1)c1cccnc1	.	.	.	.
COC(=O)C1=C(C(=O)OC)[C@@H]2Nc3ccccc3[C@@]23C[C@@H](C(=O)OC)N(S(=O)(=O)c2ccc(C#N)cc2)C3=N1	/	/	.[11.4 µM]	/
Cc1c(Cl)cccc1NC(=O)c1ccc(OCC(=O)NCc2ccccc2)cc1	.	/	.	.
Cc1ccc(N2C(=O)C3C4C=CC(CNC(=S)Nc5ccc(F)cc5)(O4)C3C2=O)cc1 (configuration not stated)	-80	/	.	/
CN(c1ccc(C(=O)N2CCN(Cc3ccc4c(c3)OCO4)CC2)cc1)S(=O)(=O)c1ccccc1	.	.	.	.
C/C(=C\CO)CCC(C)CCCC(C)CCCC(C)C (configuration not stated)	/	.	.	/
CN(Cc1ccco1)C(=O)C(Cc1ccccc1)NS(=O)(=O)c1ccc2c(c1)CCC(=O)N2 (configuration not stated)	-81	.	.	.
Cc1ccc(C)c2c(SC(C)C(=O)NCc3ccco3)nc(-c3ccccc3)nc12 (configuration not stated)	-100.0	/	.	.
O=C(Cn1nc(-c2ccccc2)c2ccccc2c1=O)Nc1ccccn1	.	.	.	.
CCN(CC)c1ccc(CC(=O)NC(C)Cc2ccccc2)cc1 (configuration not stated)	-106.3	/	.	.
Cc1nc2ccccc2n1C(=O)c1ccccc1[N+](=O)[O-]	.	/	.	.
CCOC(=O)c1ccc(NC(=O)NC2CCN(CC(=O)NCc3ccc4c(c3)OCO4)CC2)cc1	.	.	.	.
COc1ccc(OC)c(C2CC(=O)N3CN(c4ccccc4F)CSC3=C2C#N)c1 (configuration not stated)	.	31.6µM	31.6µM	.
CCCCC[C@H](O)/C=C/C=C\CCCCCCCC(=O)O	/	/	.	/
Cc1cc(=O)[nH]c(SCC(=O)N2CCCc3ccccc32)n1	-100	/	.	.
COc1ccc(OC)c(C2CC(=O)N3CN(c4cccc(Cl)c4C)CSC3=C2C#N)c1 (configuration not stated)	.	10µM	?	.
CCOc1ccccc1NC(=O)Cn1nnc(C(=O)Nc2ccccc2Cl)c1N	?	.	.	.
COC(=O)C1=C(C(=O)OC)[C@@H]2N(C)c3ccc(OC)cc3[C@@]23C[C@@H](C(=O)OC)N(S(=O)(=O)c2ccc(C#N)cc2)C3=N1	/	/	.[11.4 µM]	/
SMILES	PNC inhibitor	ALOX15B inhib	ALOX12 inhib	IMPase cell inh
Cc1cc([N+](=O)[O-])nn1CCCC(=O)N1CCN(c2ccc(F)cc2)CC1	-119.3	/	.	.
CC(C)(C)c1ccc(O)c(/C=N\O)c1	.	.	.	.
O=[N+]([O-])c1cc(S(=O)(=O)Nc2ccccc2)ccc1-n1nnc2ccccc21	-114.3	.	.	.
COc1ccccc1Oc1coc2c(CN(C)C)c(O)ccc2c1=O	.	.	.	.
Cc1ccc(-c2cc(C(F)(F)F)n3ncc(C(=O)N4CCCc5ccccc54)c3n2)cc1	-100	/	.	.
CCCN1CC=C2C(C#N)=C(N)C(C#N)(C#N)C(c3cccc(OC)c3OC)C2C1 (configuration not stated)	-95.2	.	.	.
Cc1nc(C)c(C(=O)N/N=C/c2cn(C)c3ccccc23)s1	.	.	.	.
CCOC(=O)c1cnc(SCc2nc(N)nc(Nc3ccccc3)n2)nc1N	-123	.	.	.
COc1ccc(S(=O)(=O)N(CC(=O)NC(C)c2ccccc2)c2ccc(C)cc2)cc1OC (configuration not stated)	/	/	/	.
CCOC(=O)c1ccc(Oc2cc(C)nc(SC)n2)cc1	-99.8	?	.	.
CCOc1ccc(CNC(=S)N/N=C\c2ccc([N+](=O)[O-])cc2)cc1	-92.2	.	.	.
COc1cc(NC(=O)CCc2ccccc2)nc(OC)n1	?	.	.	.
CCOC(=O)c1ccc(NS(=O)(=O)c2ccc3c(c2)CCN3C(=O)CC)cc1	/	/	/	.
COC(=O)c1ccc2nc(Nc3nc4c(F)cc(F)cc4s3)sc2c1	-100	/	.	/
